Test results published in PubChem BioAssay (NCI).
This is part of a sample that, as a whole, favours compounds with a hit. Of some 79,000 tested, about 15% had one in any assay. Active and inactive are the calls of the source. No stated cut-off is given here; in the data, active means growth inhibition above about 70%; inactive means the rest.

How the values were obtained:
[1] = NCI Yeast Anticancer Drug Screen. Data for the rad52 strain (AID 147);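 further: 0% = growth of vehicle-treated control cultures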; details: S. cerevisiae rad52 mutant growth inhibition, hits give high values
Procedure, shortened: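 Vehicle-treated cultures served as the reference for growth inhibition of compound-exposed yeast bearing a DNA repair mutation.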

[2] = NCI Yeast Anticancer Drug Screen. Data for the wt1 strain (AID 149);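 further: 0% = growth of vehicle-treated wt1 cultures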; details: S. cerevisiae wt1 strain (SPY 50644) growth inhibition, hits give high values
Procedure, shortened: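 wt1 yeast, compound-treated; % growth inhibition vs vehicle control.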

[3] = NCI Yeast Anticancer Drug Screen. Data for the rad50EPP+ strain (AID 151);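 further: 0% = growth of vehicle-treated control cultures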; details: S. cerevisiae rad50 mutant strain, hits give high values
Procedure, shortened: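 In this screen, rad50EPP+ yeast were exposed to compounds. Growth inhibition was scored against vehicle-treated controls.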

[4] = NCI Yeast Anticancer Drug Screen. Data for the rad50 strain (AID 155);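 further: 0% = growth of vehicle-only cultures of the same strain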; details: S. cerevisiae rad50 strain growth inhibition, hits give high values
Procedure, shortened: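 Genetically altered yeast (DNA repair pathway); compound treatment; growth inhibition vs vehicle ctrl.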

[5] = NCI Yeast Anticancer Drug Screen. Data for the mec2-1 strain (AID 157); details: S. cerevisiae mec2-1 strain, hits give high values
Procedure, shortened: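 Vehicle-treated cultures served as reference for growth inhibition of compound-exposed mec2-1 yeast.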

[6] = NCI Yeast Anticancer Drug Screen. Data for the rad14 strain (AID 159);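 further: 0% = growth of vehicle-treated control cultures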; details: S. cerevisiae rad14 strain growth inhibition, hits give high values
Procedure, shortened: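 Test compounds were applied to a repair-deficient yeast strain. Its growth was then compared with that of cultures given vehicle alone, and inhibition was expressed relative to those controls.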

[7] = NCI Yeast Anticancer Drug Screen. Data for the sgs1 mgt1 strain (AID 161);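 further: 0% = growth of cultures given vehicle only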; details: S. cerevisiae sgs1 mgt1 strain, hits give high values
Procedure, shortened: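 Test agents were incubated with a DNA-repair-mutant yeast strain. Growth was then read and compared against vehicle-treated controls.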

[8] = NCI Yeast Anticancer Drug Screen. Data for the CLN2oe strain (AID 163);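 further: 0% = growth of vehicle-only control cultures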; details: S. cerevisiae CLN2oe strain, hits give high values
Procedure, shortened: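 Inhibition relative to vehicle-treated yeast is reported. Cells: strain with genetic alteration in cell-cycle control, grown with compound.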

[9] = NCI Yeast Anticancer Drug Screen. Data for the cln2 rad14 strain (AID 165);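 further: 0% = growth equal to vehicle treated cultures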; details: S. cerevisiae cln2 rad14 strain, hits give high values
Procedure, shortened: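 Each compound was tested on cln2 rad14 yeast. Inhibition of growth was calculated against vehicle-exposed controls.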

[10] = NCI Yeast Anticancer Drug Screen. Data for the wt2 strain (AID 169);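 further: 0% = growth of vehicle-treated yeast cultures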; details: S. cerevisiae wt2 strain growth inhibition, hits give high values
Procedure, shortened: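 Inhibition of yeast growth was determined after compound treatment, normalised to controls receiving only vehicle.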

[11] = NCI Yeast Anticancer Drug Screen. Data for the mlh1 strain (AID 171);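 further: 0% = growth of vehicle-treated control cultures of the same strain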; details: S. cerevisiae mlh1 strain growth inhibition, hits give high values
Procedure, shortened: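 Vehicle-normalised growth inhibition of a repair- or checkpoint-altered yeast strain following compound treatment.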

[12] = NCI Yeast Anticancer Drug Screen. Data for the sgs1 strain (AID 173);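 further: 0% = growth of vehicle-only control cultures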; details: S. cerevisiae sgs1 mutant, hits give high values
Procedure, shortened: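 Screen format: yeast with repair or checkpoint alterations, compound exposure, growth read relative to vehicle.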

[13] = NCI Yeast Anticancer Drug Screen. Data for the mlh1 rad18 strain (AID 175); details: S. cerevisiae mlh1 rad18 strain growth inhibition, hits give high values
Procedure, shortened: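 Vehicle-treated cultures served as the reference for growth inhibition in a yeast strain carrying DNA damage repair alterations exposed to each compound.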

[14] = NCI Yeast Anticancer Drug Screen. Data for the rad18 strain (AID 177); details: S. cerevisiae rad18 mutant growth inhibition, hits give high values
Procedure, shortened: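 Test articles were incubated with altered yeast defective in DNA damage repair. Results are given as inhibition of growth versus vehicle.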

[15] = NCI Yeast Anticancer Drug Screen. Data for the bub3 strain (AID 167); details: S. cerevisiae bub3 mutant strain, hits give high values
Procedure, shortened: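 Yeast carrying a defined mutation is treated with each compound, and growth is compared with that of vehicle-exposed cells to give inhibition.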

[16] = at 5.0 µM (retest, dose inferred, filed as 0.5)
[17] = at 50.0 µM (retest, dose inferred, filed as 5.0)

Measured: growth inhibition

COc1cc(N(C)C)ccc1/C=C\c1ccnc2ccccc12
inactive: [1]; at 1.2 µM -5% | [1]; at 3.7 µM -7% | [1]; at 11.0 µM -6% | [1]; at 33.0 µM -5% | [1]; at 100.0 µM -10% | [2]; at 1.2 µM -5% | [2]; at 3.7 µM -7% | [2]; at 11.0 µM -7% | [2]; at 33.0 µM -9% | [2]; at 100.0 µM -7% | [3]; at 1.2 µM -2% | [3]; at 3.7 µM -2% | [3]; at 11.0 µM 10% | [3]; at 33.0 µM 16% | [3]; at 100.0 µM 12% | [4]; at 1.2 µM -5% | [4]; at 3.7 µM -7% | [4]; [16] -10% | [4]; at 11.0 µM -3% | [4]; at 33.0 µM -1% | [4]; [17] -10% | [4]; at 50.0 µM 2.3% | [4]; at 100.0 µM 1% | [5]; at 1.2 µM -4% | [5]; at 3.7 µM -7% | [5]; [16] -11% | [5]; at 11.0 µM -8% | [5]; at 33.0 µM -4% | [5]; [17] -19% | [5]; at 50.0 µM -8.75% | [5]; at 100.0 µM 0% | [6]; at 1.2 µM -5% | [6]; at 3.7 µM -4% | [6]; at 11.0 µM 0% | [6]; at 33.0 µM 6% | [6]; at 100.0 µM 37% | [7]; [16] 0% | [7]; [17] 64% | [7]; at 50.0 µM -4.05% | [8]; at 1.2 µM -11% | [8]; at 3.7 µM -13% | [8]; at 11.0 µM -18% | [8]; at 33.0 µM -15% | [8]; at 100.0 µM -9% | [9]; [16] -17% | [9]; [17] -13% | [9]; at 50.0 µM -3.5% | [10]; at 1.2 µM -4% | [10]; at 3.7 µM -7% | [10]; at 11.0 µM -4% | [10]; at 33.0 µM 16% | [10]; at 100.0 µM 31% | [11]; at 1.2 µM -1% | [11]; at 3.7 µM -6% | [11]; at 11.0 µM 3% | [11]; at 33.0 µM 22% | [11]; at 100.0 µM 38% | [12]; at 1.2 µM -4% | [12]; at 3.7 µM -5% | [12]; at 11.0 µM 10% | [12]; at 33.0 µM 36% | [12]; at 100.0 µM 45% | [13]; [16] -8% | [13]; [17] 32% | [13]; at 50.0 µM 2.15% | [14]; at 1.2 µM -4% | [14]; at 3.7 µM -2% | [14]; at 11.0 µM -1% | [14]; at 33.0 µM 9% | [14]; at 100.0 µM 14%

CC(=O)N1C(=O)/C(=C\C(=O)c2ccc([N+](=O)[O-])cc2)c2ccccc21
active: [1]; at 33.0 µM 92% | [1]; at 100.0 µM 97% | [2]; at 33.0 µM 77% | [2]; at 100.0 µM 97% | [3]; at 33.0 µM 89% | [3]; at 100.0 µM 95% | [4]; at 33.0 µM 93% | [4]; [17] 98% | [4]; at 50.0 µM 85.5% | [4]; at 100.0 µM 95% | [5]; at 33.0 µM 91% | [5]; [17] 98% | [5]; at 50.0 µM 89.5% | [5]; at 100.0 µM 97% | [6]; at 33.0 µM 86% | [6]; at 100.0 µM 97% | [8]; at 100.0 µM 96% | [9]; at 50.0 µM 84.5% | [15]; at 33.0 µM 95% | [15]; [17] 96% | [15]; at 50.0 µM 86.8% | [15]; at 100.0 µM 96% | [10]; at 11.0 µM 93% | [10]; at 33.0 µM 98% | [10]; at 100.0 µM 98% | [11]; at 33.0 µM 95% | [11]; at 100.0 µM 97% | [14]; at 33.0 µM 90% | [14]; at 100.0 µM 97%
inactive: [1]; at 1.2 µM -14% | [1]; at 3.7 µM 18% | [1]; at 11.0 µM 53% | [2]; at 1.2 µM -10% | [2]; at 3.7 µM -15% | [2]; at 11.0 µM 21% | [3]; at 1.2 µM -12% | [3]; at 3.7 µM 35% | [3]; at 11.0 µM 4% | [4]; at 1.2 µM 0% | [4]; at 3.7 µM -8% | [4]; [16] 41% | [4]; at 11.0 µM 34% | [5]; at 1.2 µM -10% | [5]; at 3.7 µM 13% | [5]; [16] 60% | [5]; at 11.0 µM 28% | [6]; at 1.2 µM -8% | [6]; at 3.7 µM 9% | [6]; at 11.0 µM 31% | [8]; at 1.2 µM -31% | [8]; at 3.7 µM 4% | [8]; at 11.0 µM 28% | [8]; at 33.0 µM 51% | [9]; [16] 25% | [9]; [17] 66% | [15]; at 1.2 µM -33% | [15]; at 3.7 µM -11% | [15]; [16] 12% | [15]; at 11.0 µM 22% | [10]; at 1.2 µM 29% | [10]; at 3.7 µM 55% | [11]; at 1.2 µM -8% | [11]; at 3.7 µM 14% | [11]; at 11.0 µM 67% | [14]; at 1.2 µM 1% | [14]; at 3.7 µM 26% | [14]; at 11.0 µM 61%
